Experimental data: PubChem BioAssay (NCATS)
Results filed as inconclusive are left out. Calls of active or inactive are those of the source. The call rests on the fitted dose curve; in most records, active means well fitted curve in the direction sought with a large enough effect; inconclusive means small, poorly fitted or top-dose-only effect, or another doubt; inactive means no such curve, though single readings can be large; an effect the other way counts as inactive or inconclusive.

What was measured:
[1] = qHTS of pediatric cancer cell lines to identify multiple opportunities for drug repurposing: Primary screen for Rh41 cells (AID 1347108); further: nearly all actives have a fitted effect of over 70% in size;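 on activity change, negative = cytotoxic: series mostly up to about 46 µM; luminescence drop marks cytotoxic hits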
In short: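 Cells seeded at 500-1,000 cells/well in growth media, rested 5 hours at 37 degrees C, 5% CO2, then dosed; MIPE compounds at 11-point (from 0.78 nM) and NPC at 8-point (from 0.59 nM) final concentrations. Viability by CellTiter-Glo luminescence after 48 hours.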

[2] = qHTS of pediatric cancer cell lines to identify multiple opportunities for drug repurposing: Confirmatory screen for NB1643 cells (AID 1347109); further: nearly all actives have a fitted effect of over 45% in size;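 on activity change, negative = cytotoxic: plate controls were DMSO for no effect and bortezomib for full effect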
In short: (§1)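 Cells (500-1,000/well) in growth media were settled 5 h at 37 degrees C, then given compounds for 48 h. Viability was read as CellTiter-Glo luminescence. Primary runs used MIPE at 11 points (0.78 nM-46 µM) and NPC at 8 points (0.59 nM-46 µM); follow-ups used 11 points.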

[3] = qHTS of pediatric cancer cell lines to identify multiple opportunities for drug repurposing: Confirmatory screen for SK-N-MC cells (AID 1347111);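 further: cells exposed to compound for 48 h before the readout; nearly all actives have a fitted effect of over 70% in size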;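 on activity change, negative = cytotoxic: plate controls were DMSO for no effect and bortezomib for full effect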
In short: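 Metabolically active cells were quantified by ATP-dependent luminescence (CellTiter-Glo, 15 min at room temperature) following 48 h treatment. Cells had been plated at 500-1,000 per well and settled for 5 h beforehand.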

[4] = qHTS of pediatric cancer cell lines to identify multiple opportunities for drug repurposing: Confirmatory screen for BT-12 cells (AID 1347112); further: nearly all actives have a fitted effect of over 55% in size; on activity change, negative = cytotoxic: on the % scale 0 is the no-effect control and ±100 the full control effect
In short: as §1

[5] = qHTS of pediatric cancer cell lines to identify multiple opportunities for drug repurposing: Confirmatory screen for LAN-5 cells (AID 1347113); further: nearly all actives have a fitted effect of over 65% in size
In short: as §1

[6] = qHTS of pediatric cancer cell lines to identify multiple opportunities for drug repurposing: Confirmatory screen for NB-EBc1 cells (AID 1347115);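 further: cells exposed to compound for 48 h before the viability read; nearly all actives have a fitted effect of over 45% in size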; on activity change, negative = cytotoxic: on the % scale 0 is the no-effect control and ±100 the full control effect
In short: as §1

[7] = qHTS of pediatric cancer cell lines to identify multiple opportunities for drug repurposing: Confirmatory screen for SJ-GBM2 cells (AID 1347116); further: nearly all actives have a fitted effect of over 60% in size;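 on activity change, negative = cytotoxic: plate controls were DMSO for no effect and bortezomib for full effect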
In short: (§2)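 Viability measured as metabolically active cells via CellTiter-Glo luminescence following 48 hours of compound exposure, 11-point dilutions in confirmatory testing. 500-1,000 cells/well plated 5 hours before dosing; controls were DMSO and 2.3 µM bortezomib.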

[8] = qHTS of pediatric cancer cell lines to identify multiple opportunities for drug repurposing: Confirmatory screen for A673 cells (AID 1347110);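 further: cells exposed to compound for 48 h before the viability read; nearly all actives have a fitted effect of over 65% in size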
In short: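 Cells plated at 500-1,000/well were treated five hours later with multi-point dilutions up to 46 µM final. After two days, CellTiter-Glo was added and luminescence read.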

[9] = qHTS of pediatric cancer cell lines to identify multiple opportunities for drug repurposing: Confirmatory screen for DAOY cells (AID 1347114); further: nearly all actives have a fitted effect of over 65% in size; on activity change, negative = cytotoxic: on the % scale 0 is the no-effect control and ±100 the full control effect
In short: as §2
Potency means the concentration at half of the fitted maximal effect.

C[C@@H](Oc1cc(-n2cnc3ccc(CN4CCN(C)CC4)cc32)sc1C(N)=O)c1ccccc1C(F)(F)F
active: Potency [2] 42.7 µM | Potency [3] 0.0537 µM | Potency [4] 47.9 µM | Potency [5] 10.7 µM | Potency [6] 0.24 µM | Potency [7] 10.4 µM
inactive: Potency [1]

COc1cc(Nc2ncc(F)c(Nc3ccc4c(n3)N(COP(=O)(O)O)C(=O)C(C)(C)O4)n2)cc(OC)c1OC
active: Potency [1] 3.72 µM | Potency [2] 5.85 µM | Potency [8] 7.37 µM | Potency [3] 11.7 µM | Potency [5] 10.4 µM | Potency [9] 3.69 µM

CCCCc1nc2cc(C=CC(=O)NO)ccc2n1CCN(CC)CC
active: Potency [1] 0.935 µM | Potency [2] 1.31 µM | Potency [8] 2.08 µM | Potency [3] 1.04 µM | Potency [4] 4.14 µM | Potency [5] 1.04 µM | Potency [9] 2.33 µM | Potency [6] 3.29 µM | Potency [7] 2.93 µM

COc1ccc(CC2c3cc(OC)c(OC)cc3CC[N+]2(C)CCC(=O)OCCCCCOC(=O)CC[N+]2(C)CCc3cc(OC)c(OC)cc3C2Cc2ccc(OC)c(OC)c2)cc1OC (centres undefined)
inactive: activity change, negative = cytotoxic [1] 23.2% [at 9.22 µM]

COC(=O)Nc1ccc(-c2nc(N3CCOCC3)c3cnn(C4CCN(Cc5cccnc5)CC4)c3n2)cc1
inactive: Potency [2]
active: Potency [1] 0.132 µM | Potency [3] 1.04 µM

O=C(O)c1ccc2cc(-c3ccc(O)c(C45CC6CC(CC(C6)C4)C5)c3)ccc2c1
active: Potency [1] 5.9 µM | Potency [2] 2.93 µM | Potency [8] 2.93 µM | Potency [3] 1.17 µM | Potency [5] 1.47 µM | Potency [9] 3.69 µM | Potency [6] 0.737 µM
inactive: Potency [4]

O=C(C=Cc1cccnc1)NCCCCC1CCN(C(=O)c2ccccc2)CC1
active: Potency [1] 0.118 µM
inactive: Potency [2] | Potency [3] | Potency [4] | Potency [5] | Potency [9] | Potency [6]

CC(C)(C)OC(=O)Nc1ccc(-c2cc(C(=O)NCCCCCCC(=O)NO)no2)cc1
active: Potency [1] 3.72 µM | Potency [2] 1.17 µM | Potency [3] 0.0329 µM | Potency [4] 18.5 µM | Potency [7] 4.14 µM

COc1cccc2nc(-c3cccs3)nc(NN3C(=O)C=C(C)C3=O)c12
active: Potency [1] 2.35 µM | Potency [2] 0.657 µM | Potency [3] 0.657 µM | Potency [4] 10.4 µM | Potency [5] 0.657 µM | Potency [9] 5.22 µM | Potency [6] 2.08 µM | Potency [7] 7.37 µM

CCS(=O)(=O)c1cccc(-c2cc(C(=O)NC3CCN(C)CC3)c(C)c3[nH]c4ncc(C)cc4c23)c1
active: Potency [1] 1.32 µM | Potency [2] 0.414 µM | Potency [8] 0.928 µM | Potency [3] 0.117 µM | Potency [4] 4.65 µM | Potency [5] 1.17 µM | Potency [9] 16.5 µM | Potency [6] 16.5 µM | Potency [7] 5.22 µM

Cc1ccc(-c2ncn(-c3ccc(Nc4nccc(-c5cccc(N6CCOCC6)c5)n4)cc3)n2)cn1
active: Potency [1] 0.132 µM | Potency [2] 0.107 µM | Potency [8] 0.17 µM | Potency [3] 0.12 µM | Potency [4] 0.214 µM | Potency [5] 0.0955 µM | Potency [9] 0.24 µM | Potency [7] 0.24 µM

COc1cccc2c(NCc3ccccc3)nc(-n3c(N)nc4ccccc43)nc12
active: Potency [1] 18.7 µM | Potency [2] 7.37 µM | Potency [3] 7.37 µM | Potency [4] 13.1 µM | Potency [5] 9.27 µM | Potency [9] 2.33 µM | Potency [6] 8.27 µM

Cc1cn2c(-c3cn[nH]c3)cnc2c(Nc2ccc(C(=O)N3CCNCC3)cc2F)n1
active: Potency [1] 18.7 µM | Potency [2] 9.27 µM | Potency [8] 8.27 µM | Potency [3] 26.1 µM | Potency [5] 13.1 µM
inactive: Potency [6]

C[C@@]12O[C@@H](C[C@]1(O)CO)n1c3ccccc3c3c4c(c5c6ccccc6n2c5c31)CNC4=O
active: Potency [1] 7.43 µM | Potency [2] 1.85 µM | Potency [8] 1.04 µM | Potency [3] 0.261 µM | Potency [4] 14.7 µM | Potency [5] 5.22 µM | Potency [9] 9.27 µM | Potency [6] 5.85 µM | Potency [7] 18.5 µM

COC(=O)c1ccc2c(C(=Nc3ccc(N(C)C(=O)CN4CCN(C)CC4)cc3)c3ccccc3)c(O)[nH]c2c1
active: Potency [1] 18.7 µM | Potency [2] 16.5 µM | Potency [3] 18.5 µM | Potency [5] 18.5 µM | Potency [9] 26.1 µM
inactive: Potency [4] | Potency [6] | Potency [7]

CC1(C)OC2=C(C(=O)c3ccccc3C2=O)[C@H](NCc2ccccc2)[C@H]1O
active: Potency [1] 7.43 µM | Potency [2] 7.37 µM | Potency [3] 5.22 µM | Potency [4] 20.8 µM | Potency [5] 7.37 µM | Potency [9] 8.27 µM | Potency [6] 9.27 µM | Potency [7] 7.37 µM
